Data: PubChem BioAssay (NCATS)
Activity calls are given as the source filed them. The call rests on the fitted dose curve.

Conditions: Ebola virus entry cell assay, ratio channel

| Compound | outcome | AC50 |
| --- | --- | --- |
| Cc1c(O)cccc1C(=O)N[C@@H](CSc1ccccc1)[C@H](O)CN1C[C@H]2CCCC[C@H]2C[C@H]1C(=O)NC(C)(C)C | inactive |  |
| CNC1(C)C2CCC(C2)C1(C)C (centres undefined) | inactive |  |
| OC(Cn1cncn1)(Cn1cncn1)c1ccc(F)cc1F | inactive |  |
| CCc1ccc(CCOc2ccc(CC3SC(=O)NC3=O)cc2)nc1 (centres undefined) | inactive |  |
| Cc1ccc(O)c([C@H](CCN(C(C)C)C(C)C)c2ccccc2)c1 |  | 11.2 µM (active) |
| CC(=O)CCCCn1c(=O)c2c(ncn2C)n(C)c1=O | inactive |  |
| Nc1nc2c(ncn2COCCO)c(=O)[nH]1 | inactive |  |
| CCOc1ccccc1OCCN[C@H](C)Cc1ccc(OC)c(S(N)(=O)=O)c1 | inactive |  |
| CCCCc1nc(Cl)c(CO)n1Cc1ccc(-c2ccccc2-c2nn[nH]n2)cc1 | inactive |  |
| NNc1nncc2ccccc12 | inactive |  |
| CC1(C)NC(=O)N(c2ccc([N+](=O)[O-])c(C(F)(F)F)c2)C1=O | inactive |  |
| Clc1ccc(C(c2ccccc2Cl)C(Cl)Cl)cc1 (centres undefined) | inactive |  |
| CNCCCN1c2ccccc2CCc2ccccc21 |  | 15.8 µM (active) |
| COc1ccc([C@@H]2Sc3ccccc3N(CCN(C)C)C(=O)[C@@H]2OC(C)=O)cc1 | inactive |  |
| O=C1NC(=O)C(c2ccccc2)(c2ccccc2)N1 | inactive |  |
| CC(=O)Nc1nnc(S(N)(=O)=O)s1 | inactive |  |
| C[C@@H](O[C@H]1OCCN(Cc2n[nH]c(=O)[nH]2)[C@H]1c1ccc(F)cc1)c1cc(C(F)(F)F)cc(C(F)(F)F)c1 | inactive |  |
| CCCSc1ccc2nc(NC(=O)OC)[nH]c2c1 |  | 8.91 µM (active) |
| CC[N+](C)(C)c1cccc(O)c1 | inactive |  |
| CN(CCOc1ccc(CC2SC(=O)NC2=O)cc1)c1ccccn1 (centres undefined) | inactive |  |

| Compound | outcome | AC50 |
| --- | --- | --- |
| O=C(O)CCCc1ccccc1 | inactive |  |
| C#C[C@]1(O)CC[C@H]2[C@@H]3CCC4=Cc5oncc5C[C@]4(C)[C@H]3CC[C@@]21C |  | 25.1 µM (active) |
| COCCCC/C(=N\OCCN)c1ccc(C(F)(F)F)cc1 | inactive |  |
| CC(=O)O[C@]1(C(C)=O)CC[C@H]2[C@@H]3C=C(C)C4=CC(=O)CC[C@]4(C)[C@H]3CC[C@@]21C | inactive |  |
| O=C(O)COCCN1CCN(C(c2ccccc2)c2ccc(Cl)cc2)CC1 (centres undefined) | inactive |  |
| O=NN(CCCl)C(=O)NCCCl | inactive |  |
| CN(C)CCc1c[nH]c2ccc(C[C@H]3COC(=O)N3)cc12 | inactive |  |
| OC(CCN1CCCC1)(c1ccccc1)C1CCCCC1 (centres undefined) |  | 20 µM (active) |
| CC(=O)O[C@]1(C(C)=O)CC[C@H]2[C@@H]3C=C(Cl)C4=CC(=O)[C@@H]5C[C@@H]5[C@]4(C)[C@H]3CC[C@@]21C | inactive |  |
| NC(=O)c1cn(Cc2c(F)cccc2F)nn1 | inactive |  |
| COc1nc(N)nc2c1ncn2[C@@H]1O[C@H](CO)[C@@H](O)[C@@H]1O | inactive |  |
| CCCCNc1ccc(C(=O)OCCOCCOCCOCCOCCOCCOCCOCCOCCOC)cc1 | inactive |  |
| N[C@@H]1CONC1=O | inactive |  |
| Cc1cn([C@H]2C=C[C@@H](CO)O2)c(=O)[nH]c1=O | inactive |  |
| CCCN(CCC)CCc1cccc2c1CC(=O)N2 | inactive |  |
| CN(C)CCOC(c1ccc(Cl)cc1)c1ccccn1 (centres undefined) | inactive |  |
| CN1C(CCl)Nc2cc(Cl)c(S(N)(=O)=O)cc2S1(=O)=O (centres undefined) | inactive |  |
| O=C(OC1C[C@H]2CC[C@@H](C1)[N+]21CCCC1)C(O)(c1ccccc1)c1ccccc1 (some centres undefined) | inactive |  |
| CC(C)NCC(O)COc1ccc(CCOCC2CC2)cc1 (centres undefined) |  | 15.8 µM (active) |
